The results in this text go back to PubChem BioAssay.

SMILES strings stand for the structures. Some of the results follow. Inconclusive results are not listed. Activity calls are given as the source filed them.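 How the source made its calls, unless noted: active means thallium entry rate above the same plate's blocked-transporter control wells by more than 3 SD; inconclusive means the two repeat wells disagree; inactive means the rest.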

Assay [1] in a line: inhibitors of TNFa-induced NFkB p65 translocation, primary screen, imaging, HUVEC, MLSMR starter and 10KST1 sets (AID 438;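 active means inhibition above 20% together with a positive visual image hit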;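 further: compound added about 3h40 before a 20 min TNFalpha stimulation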;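 on inhibition: signal is the nuclear over cytoplasmic p65 intensity ratio per well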). The following applies: HUVEC TNFa-induced p65 nuclear translocation; cell count: measured here: nuclei count (cytotoxicity indicator), at 2.08 µM; inhibition: at 2 µM, stronger effect = higher value, 0% TNFa-plus-vehicle, 100% no-TNFa wells.
The nature of assay [2]: inhibitors of mutant huntingtin aggregation, primary screen, imaging, exon1htt(103Q)mCFP cells, high-content imaging (AID 483;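 active means visual image review flags a hit and inhibition of aggregation exceeds 20%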;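 further: compound exposure lasted 3 days before fixation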;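 on nuclei count: percent of the per-plate median nuclei count of sample wells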). The following applies: exon1htt(103Q)mCFP cell line, aggregate imaging, at 2 µM; inhibition of aggregation: stronger effect = higher value; nuclei count: measured here: cell count, toxicity.
Assay [3] in a line: inhibitors of E-selectin induction by TNFa, primary screen, imaging, HUVEC, immunofluorescence, MLSMR starter and 10KST1 sets (AID 487;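 active means visually confirmed hit in the image check and inhibition above 20%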;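 on inhibition: signal is fraction of cell area covered by stained E-selectin grains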;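 on nuclei count: 100% = median nuclei count of all wells on the same plate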). The following applies: HUVEC TNFalpha-induced E-selectin immunofluorescence imaging, at 2 µM; inhibition: stronger effect = higher value; nuclei count: measured here: cell number, toxicity.
A short description of assay [4]: DUSP6 inhibitors restoring Erk phosphorylation by chemical complementation, primary imaging in DUSP6-transfected HeLa (AID 609;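 active means compounds giving at least 50% inhibition in the cell-based MKP-3 phosphatase rescue imaging test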;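 on inhibition: phospho-Erk level distribution per well compared with pooled transfected vehicle control wells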). The following applies: HeLa MKP-3 transfected, phospho-Erk imaging KS statistic, at 10 µM, cells stimulated with TPA for 15 min.
For assay [5], the target named is Dual specificity protein phosphatase 6 (Homo sapiens) (UniProt Q16828). Described as above. The following applies: HeLa MKP-3 transfected, phospho-Erk imaging KS statistic; at 10 µM; stronger effect = higher value; cells stimulated with TPA for 15 min.
Assay [6] addresses Voltage-gated potassium channel subunit beta-2 (Rattus norvegicus) (UniProt P62483). Kind of assay: KvBeta enzyme negative modulators, primary screen, biochemical, NADPH fluorescence (AID 622;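 active means fluorescence slope higher than the sample average by over 3 SD, cut at about -0.22 in these data, passing the limit was not always enough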;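 further: slope of raw intensity against log time taken from 70 to 1610 s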). The following applies: recombinant KvBeta, 4-cyanobenzaldehyde reduction, at 10 µM, stronger effect = higher value.
Assay [7] has the same target. The assay can be described thus: KvBeta positive modulators, primary screen, biochemical, NADPH fluorescence (AID 623;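 active means NADPH fluorescence slope more negative than the mean of all samples by about 3 SD, 99.7% confidence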;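 further: fluorescence intensity change per second fitted from 20 to 320 s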). The following applies: Recombinant KvBeta, NADPH fluorescence decrease slope, 10 min; at 10 µM; stronger effect = lower value.
The target in assay [8] is Muscarinic acetylcholine receptor M4 (Homo sapiens) (UniProt P08173). Kind of assay: compounds altering M4/GIRK thallium flux, either direction, primary screen, M4 allosteric agonist project, cell-based, HEK293 M4/GIRK, BTC-AM (AID 625;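 active means fluorescence slope after compound addition differing from the mean of all tested samples at 99.7% confidence, mostly higher but some lower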;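 further: thallium influx through GIRK channels coupled to M4 in HEK293 cells with BTC-AM dye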). The following applies: at 10 µM, actives lie on both sides.
Assay [9] can be described thus: inhibitors of larval lipid processing in zebrafish, primary screen, whole organism, PED6 fluorescence, gall bladder and intestine (AID 686;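 active means a full or partial loss of lipid-probe fluorescence in the fish gall bladder, intestine or both, judged by eye; inactive means no fluorescence loss, or compound toxic to the fish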;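 further: larvae 5 to 7 days old with five fish per well; signal comes from phospholipase A2 cleavage of quenched PED6 carried via bile; overnight exposure to compound and PED6 before scoring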). The following applies: Zebrafish larvae PED6 lipid processing, fluorescence scoring; screened at 20 µM (by protocol).
Assay [10] deals with Solute carrier family 12 member 5 (Homo sapiens) (UniProt Q9H2X9). Kind of assay: KCC2 modulators in sodium-free buffer, confirmation, cell-based, HEK293 KCC2, thallium flux, secondary assay (AID 1713;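 active means thallium flux slope above the same plate's solvent-only control mean plus 3 SD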). The following applies: FluoZin2 fluorescence, at 10 µM, stronger effect = higher value.
A further assay in a line: PubChem AID 1714.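 Further: raw slope of fluorescence over initial fluorescence between 10 and 20 s after thallium.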 The following applies: HEK293-KCC2 + bumetanide/ouabain, thallium flux FluoZin2; at 10 µM; stronger effect = higher value.
Assay [11] has as its target Solute carrier family 12 member 5 (Homo sapiens) (UniProt Q9H2X9). Kind of assay: KCC2 modulators without ouabain present, confirmation, cell-based, HEK293 KCC2, thallium flux, FluoZin2, secondary assay 2 (AID 1715;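 active means thallium flux slope more than 3 SD above or below the plate's solvent-only control mean, mostly below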;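 further: raw slope with 0.1% DMSO as baseline and bumetanide as block control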). The following applies: HEK293-KCC2, thallium flux FluoZin2 fluorescence; at 10 µM; actives lie on both sides; F/F0 rise rate, 10–20 s post-thallium.
Assay [12] in a line: thallium flux modulation in parental HEK cells, confirmation, counter-screen for KCC2 modulator project, cell-based, counterscreen 1 (AID 1716;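 active means thallium flux rate significantly above the same plate's solvent-only control wells, beyond their mean plus 3 SD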). The following applies: HEK293 parental cells, thallium flux FluoZin2, ouabain; at 10 µM; baseline-ratio fluorescence slope, 10–20 s after thallium. For orientation: A counterscreen serves to expose hits that act by an unwanted route or on another target.

Assay [13] concerns the target Solute carrier family 12 member 5 (Homo sapiens) (UniProt Q9H2X9). Kind of assay: KCC2 inhibitors and activators, ouabain retest, confirmation, HEK-KCC2 cells (AID 1717;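 active means thallium flux slope beyond 3 SD from same-plate DMSO control mean in most replicates, usually higher, sometimes lower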;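 further: slope of initial-normalized fluorescence between seconds 10 and 20 after thallium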). The following applies: HEK293-KCC2, thallium flux FluoZin2 fluorescence, at 10 µM, bidirectional: low = inhibitor, high = activator.
The nature of assay [14]: native HEK Tl+ uptake effects, second counter-screen – HEK cells, counterscreen 2, counter-screen for KCC2 modulator project, confirmation (AID 1718;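 active means thallium flux slope above the same plate's solvent-control mean plus 3 SD in both duplicate wells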;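 further: run without ouabain in cells lacking the KCC2 cotransporter; slope of fluorescence scaled to its starting value between 10 and 20 s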). The following applies: HEK293 parental, thallium flux FluoZin-2 fluorescence slope; at 10 µM.
The nature of assay [15]: inhibitors of Chlamydomonas gravitaxis, primary screen, whole organism, Chlamydomonas reinhardtii, WT vs cilia-less mutant, absorbance, 96-well (AID 463189;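 active means inhibition at or above 50% relative to wild type and mutant plate controls; inactive means inhibition below 50%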;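 further: 0% = wild type cc124 cells in DMSO and 100% = ciliumless bld1 mutant cells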). The following applies: OD600 absorbance, 2 days, at 10 µM, stronger effect = higher value.
A short description of assay [16]: inhibitors of Sendai virus-induced IRF3 signaling, primary screen, TLR/RLR signaling modifier project, cell-based, Sendai virus stimulus, luciferase, 10K MLSCN set (AID 602276;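 active means inhibition at or above 50% at 10 µM; inactive means inhibition below 50%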;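 further: firefly luciferase from ISG56 promoter only with Renilla not read in this screen; 0% = Sendai virus plus DMSO and 100% = medium plus DMSO without virus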). The following applies: HEK293 RL24 IRF3 luciferase reporter, at 10 µM, stronger effect = higher value. (A reporter such as luciferase makes a cellular process visible.)
The nature of assay [17]: inhibitors of poly I:C-induced TLR3 signaling, primary screen, cell-based, poly I:C stimulus, luciferase, 10K MLSCN set (AID 602277;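 active means inhibition of the reporter signal at or above 50%; inactive means inhibition below 50%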). The following applies: HEK293-TLR3 RL24 IRF3 luciferase reporter, at 10 µM, stronger effect = higher value.

Sequence of Solute carrier family 12 member 5 (Homo sapiens) (Q9H2X9 whole entry, looked up): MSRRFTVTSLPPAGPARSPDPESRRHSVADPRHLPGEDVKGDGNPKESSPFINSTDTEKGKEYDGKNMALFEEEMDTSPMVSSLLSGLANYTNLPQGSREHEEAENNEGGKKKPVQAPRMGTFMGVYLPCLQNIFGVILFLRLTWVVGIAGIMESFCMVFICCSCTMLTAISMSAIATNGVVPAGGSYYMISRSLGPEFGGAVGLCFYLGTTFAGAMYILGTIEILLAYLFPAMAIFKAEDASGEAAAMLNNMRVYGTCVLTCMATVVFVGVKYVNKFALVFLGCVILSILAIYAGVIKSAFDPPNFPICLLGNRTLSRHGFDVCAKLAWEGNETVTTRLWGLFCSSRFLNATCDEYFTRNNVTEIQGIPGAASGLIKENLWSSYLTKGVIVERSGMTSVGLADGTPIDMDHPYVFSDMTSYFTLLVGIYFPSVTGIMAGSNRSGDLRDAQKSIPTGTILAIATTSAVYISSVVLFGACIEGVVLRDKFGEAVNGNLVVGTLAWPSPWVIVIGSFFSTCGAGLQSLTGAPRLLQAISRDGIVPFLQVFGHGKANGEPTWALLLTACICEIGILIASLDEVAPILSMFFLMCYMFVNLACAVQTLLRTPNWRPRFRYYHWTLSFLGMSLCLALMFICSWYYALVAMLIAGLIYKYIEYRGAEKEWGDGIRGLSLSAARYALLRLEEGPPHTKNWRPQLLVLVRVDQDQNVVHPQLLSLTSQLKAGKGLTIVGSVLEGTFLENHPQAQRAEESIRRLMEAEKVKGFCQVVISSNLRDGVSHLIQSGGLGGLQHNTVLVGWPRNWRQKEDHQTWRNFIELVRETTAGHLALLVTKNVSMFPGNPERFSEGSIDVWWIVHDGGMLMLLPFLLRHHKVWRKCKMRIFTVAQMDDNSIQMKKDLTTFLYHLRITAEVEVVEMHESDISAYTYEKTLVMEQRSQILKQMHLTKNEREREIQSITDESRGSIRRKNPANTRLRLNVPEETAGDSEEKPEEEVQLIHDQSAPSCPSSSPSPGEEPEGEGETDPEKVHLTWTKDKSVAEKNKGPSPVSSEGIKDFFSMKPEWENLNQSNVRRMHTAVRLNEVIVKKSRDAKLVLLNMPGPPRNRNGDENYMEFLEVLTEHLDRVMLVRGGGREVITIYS
Sequence of Voltage-gated potassium channel subunit beta-2 (Rattus norvegicus) (P62483 whole entry, looked up): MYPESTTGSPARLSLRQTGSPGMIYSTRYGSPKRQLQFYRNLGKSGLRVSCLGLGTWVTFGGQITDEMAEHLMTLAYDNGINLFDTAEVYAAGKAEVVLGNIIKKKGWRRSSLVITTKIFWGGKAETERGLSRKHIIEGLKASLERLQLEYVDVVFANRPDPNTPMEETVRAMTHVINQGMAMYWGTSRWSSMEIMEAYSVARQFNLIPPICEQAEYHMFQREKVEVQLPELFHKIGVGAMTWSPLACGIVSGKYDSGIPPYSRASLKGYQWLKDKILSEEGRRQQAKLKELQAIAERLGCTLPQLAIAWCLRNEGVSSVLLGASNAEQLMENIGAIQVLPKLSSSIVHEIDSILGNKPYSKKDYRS
Sequence of Muscarinic acetylcholine receptor M4 (Homo sapiens) (P08173 whole entry, looked up): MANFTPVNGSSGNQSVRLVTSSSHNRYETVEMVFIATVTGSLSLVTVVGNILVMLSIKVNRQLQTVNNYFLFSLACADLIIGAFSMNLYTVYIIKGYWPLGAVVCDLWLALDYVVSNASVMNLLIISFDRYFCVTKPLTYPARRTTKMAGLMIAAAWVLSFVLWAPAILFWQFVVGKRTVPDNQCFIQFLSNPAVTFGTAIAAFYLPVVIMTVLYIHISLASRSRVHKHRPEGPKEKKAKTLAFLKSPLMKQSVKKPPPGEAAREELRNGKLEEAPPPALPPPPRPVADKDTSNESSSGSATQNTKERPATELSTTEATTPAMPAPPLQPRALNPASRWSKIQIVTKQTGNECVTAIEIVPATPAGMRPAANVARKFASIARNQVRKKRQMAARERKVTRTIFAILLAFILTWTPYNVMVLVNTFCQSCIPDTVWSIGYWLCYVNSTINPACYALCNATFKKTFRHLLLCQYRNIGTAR
Sequence of Dual specificity protein phosphatase 6 (Homo sapiens) (Q16828 whole entry, looked up): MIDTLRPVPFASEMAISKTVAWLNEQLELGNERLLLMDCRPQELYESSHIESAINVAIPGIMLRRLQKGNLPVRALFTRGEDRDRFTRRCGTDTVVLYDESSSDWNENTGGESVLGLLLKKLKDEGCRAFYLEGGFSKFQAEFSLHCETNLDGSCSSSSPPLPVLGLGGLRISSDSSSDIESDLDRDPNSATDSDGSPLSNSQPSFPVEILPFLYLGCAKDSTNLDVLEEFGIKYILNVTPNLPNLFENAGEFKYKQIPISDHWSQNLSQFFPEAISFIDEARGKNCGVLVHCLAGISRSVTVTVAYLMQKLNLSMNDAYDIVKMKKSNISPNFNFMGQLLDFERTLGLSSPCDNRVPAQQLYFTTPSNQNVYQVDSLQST

A word on the inhibition: it is the change of the read-out against control, counted positive when it falls. Consider `CCNCc1cc2cc(C)ccc2[nH]c1=O`, for which, in [1], the cell count worked out at 596. For the same molecule, the inhibition in [1] was -5.2% (inactive); in assay [3], -107% (inactive); in [5], 2.71% (inactive); in assay [15] it was 9.6% (inactive); in assay [16], 3.24% (inactive); in assay [17] it was 16.9% (inactive). Also, in assay [2], the inhibition of aggregation is 1.8% (inactive). Moreover, the nuclei count in [2] was 118%; in assay [3], 132%. Moreover, the z-score is 0.581 in [4] (measured here: cell density z-score); -1.49 in assay [4] (measured here: nuclear c-Myc green intensity z-score); -1.38 in assay [4] (measured here: nuclear pErk red intensity z-score, stronger effect = higher value). In addition, the figures for the fluorescence slope in assay [6] and in assay [8] were -0.515 (inactive) and 0.00569 (inactive), respectively. For the same molecule, the NADPH fluorescence slope in assay [7] was -4.8e-05 (inactive). Also, the call in assay [9] was inactive. Also, the normalised thallium flux (F/F0 slope) in [10] was 0.00875 (inactive). The figures for the normalized thallium flux (in “PubChem AID 1714”; in [11]) were 0.00485 (inactive) and 0.034 (inactive), respectively. In assay [12], the thallium flux rate (normalised fluorescence) is 0.00817 (inactive). Also, the raw Tl+ flux slope (below DMSO = inhibition, above = activation) in [13] is 0.0185 (inactive). Besides, in [14], the thallium flux slope was 0.0111 (inactive).
`COc1ccc(-c2cn(-c3ccc(OC)cc3)c(=S)[nH]2)cc1`: the normalised thallium flux (F/F0 slope) in [10] was 0.00623 (inactive). Also, the normalized thallium flux in the assay “PubChem AID 1714” was 0.0216 (active); in [11] it was 0.0299 (inactive). In addition, in assay [12], the thallium flux rate (normalised fluorescence) is 0.0163 (active). In addition, in assay [14], the thallium flux slope is 0.0135 (active).
Regarding `CN(C)CCn1c(=S)[nH]c2ccc(Cl)cc2c1=O`, in assay [10], the normalised thallium flux (F/F0 slope) was 0.00617 (inactive). The normalized thallium flux in the assay “PubChem AID 1714” was 0.0089 (active); in [11], 0.0337 (inactive). The thallium flux rate (normalised fluorescence) in assay [12] was 0.0128 (active). Also, the thallium flux slope in assay [14] was 0.0165 (active).
Take `COC(=O)c1sccc1NC(=O)c1cc(OC)c(OC)c(OC)c1`: in [10], the normalised thallium flux (F/F0 slope) is 0.00806 (inactive). Moreover, the results for the normalized thallium flux (in “PubChem AID 1714”; in assay [11]) were 0.00564 (inactive) and 0.029 (inactive), respectively. Further, in [12], the thallium flux rate (normalised fluorescence) was 0.00681 (inactive). Moreover, the raw Tl+ flux slope (below DMSO = inhibition, above = activation) in [13] is 0.0198 (inactive). In addition, the thallium flux slope in assay [14] was 0.00953 (inactive).
On to `CCCn1c(=S)[nH]c2ccc(C(F)(F)F)cc21`, for which the normalised thallium flux (F/F0 slope) in assay [10] was 0.00727 (inactive). Further, the normalized thallium flux in “PubChem AID 1714” is 0.0987 (active); in assay [11] it was 0.0617 (active). In addition, in [12], the thallium flux rate (normalised fluorescence) is 0.0842 (active). Besides, the raw Tl+ flux slope (below DMSO = inhibition, above = activation) in assay [13] was 0.0775 (active). Further, in assay [14], the thallium flux slope is 0.0576 (active).
For `Cc1nn(-c2ccccc2)c2sc(C(=O)N(Cc3ccco3)C(C)C(=O)NC(C)(C)C)cc12` (centres undefined), the normalised thallium flux (F/F0 slope) in assay [10] is 0.00786 (inactive). Besides, the normalized thallium flux in “PubChem AID 1714” is 0.00436 (inactive); in [11], 0.0324 (inactive). Further, the thallium flux rate (normalised fluorescence) in assay [12] is 0.00693 (inactive). Further, in assay [13], the raw Tl+ flux slope (below DMSO = inhibition, above = activation) was 0.0198 (inactive). Besides, the thallium flux slope in assay [14] is 0.0103 (inactive).
Consider `COc1cccc(-c2nc(S(=O)(=O)c3ccccc3)c(N3CCOCC3)o2)c1`, for which the normalised thallium flux (F/F0 slope) in [10] is 0.00627 (inactive). For the same molecule, the figures for the normalized thallium flux (in the assay “PubChem AID 1714”; in assay [11]) were 0.0046 (inactive) and 0.0314 (inactive), respectively. Further, the thallium flux rate (normalised fluorescence) in assay [12] was 0.00767 (inactive). For the same molecule, in [13], the raw Tl+ flux slope (below DMSO = inhibition, above = activation) was 0.0193 (inactive). In assay [14], the thallium flux slope was 0.0105 (inactive).
As to `CCCOC(=O)CC1C(=O)NCCN1Cc1ccc(F)cc1` (centres undefined), the normalised thallium flux (F/F0 slope) in assay [10] is 0.00813 (inactive). Moreover, the normalized thallium flux in “PubChem AID 1714” was 0.00582 (inactive); in [11] it was 0.0278 (inactive). For the same molecule, the thallium flux rate (normalised fluorescence) in [12] is 0.0066 (inactive). For the same molecule, the raw Tl+ flux slope (below DMSO = inhibition, above = activation) in assay [13] is 0.019 (inactive). Also, in assay [14], the thallium flux slope was 0.00872 (inactive).
For the molecule `S=c1[nH]nc(Nc2ccccc2)s1`, in assay [10], the normalised thallium flux (F/F0 slope) is 0.00869 (inactive). Also, the results for the normalized thallium flux (in the assay “PubChem AID 1714”; in assay [11]) were 0.00545 (inactive) and 0.026 (active), respectively. Also, the thallium flux rate (normalised fluorescence) in assay [12] was 0.00742 (inactive). Further, in [13], the raw Tl+ flux slope (below DMSO = inhibition, above = activation) is 0.0108 (active). In addition, the thallium flux slope in assay [14] is 0.00974 (inactive).
